{
  "source": "PubChem BioAssay (Tox21)",
  "note": "Records with an inconclusive call do not appear. Where a call stands in place of a potency, no number is given. Calls of active or inactive are those of the source. Calls come from the whole dose curve; as a rule, active = well fitted cell-killing curve with a large enough effect in the repeat runs; inconclusive = weak or mixed curves; inactive = flat fitted curve, though single readings scatter. Potency is the fitted concentration of half-maximal effect.",
  "data": [
    {"experiment": "qHTS RealTime-Glo MT Cell Viability Assay in HepG2 cells - 16 hour (AID 1224885); note: nearly all actives have a fitted effect of over 50% in size", "settings": "RealTime-Glo luminescence; series mostly up to 76.8 µM", "source_text": "U.S. Tox21 Program National Center for Advancing Translational Sciences [NCATS] NIH Chemical Genomics Center [NCGC] U.S. Environmental Protection Agency [EPA] National Institutes of Environmental Health Sciences [NIEHS] National Toxicology Program [NTP] U.S. Food and Drug Administration [FDA] Tox21 Assay Overview: Measure of cell viability is critical in the cell-base assay. Analysis of cell viability is necessary for the characterization of cell responses to cytotoxic drugs and environmental stress. A RealTime-Glo MT Cell Viability Assay to monitor cell viability in real time of continues cell culture during 40 hours of compound treatment was used to screen Tox21 10K library compounds in HepG2 cells. The RealTime-Glo MT Cell Viability Assay is a nonlytic, homogeneous, bioluminescent method to measure cell viability in real time using a simple, plate-based method. The assay involves adding NanoLuc luciferase and a cell-permeant prosubstrate to cells in culture. Viable cells reduce the proprietary prosubstrate to generate a substrate for NanoLuc luciferase. This substrate diffuses from cells into the surrounding culture medium, where it is rapidly used by the NanoLuc Enzyme to produce a luminescent signal. The signal correlates with the number of viable cells, making the assay well suited for cytotoxicity studies.\nTox21 Assay Protocol Summary: The mixture of HepG2 cell suspension and reagents were dispensed at 600cells/6 ul/well in 1536-well tissue culture treated black solid bottom plates using a Multidrop dispenser. After the assay plates were incubated at a 37 C/5% CO2 incubator for 5 hours, 23 nL of compounds dissolved in DMSO, positive and negative controls was transferred to the assay plate by a pintool work station. The plates were incubated at 37 C for 40 hours. The luminescence intensity were measured at 0h, 8h, 16h, 24h, 32h and 40h time points using ViewLux plate reader during compound treatment.", "values": [
      {"smiles": "Nc1ncnc2nc[nH]c12", "Potency": "inactive"},
      {"smiles": "O=C(OCc1ccccc1)c1ccccc1O", "Potency": "inactive"},
      {"smiles": "Brc1cc(Oc2cc(Br)c(Br)c(Br)c2Br)c(Br)c(Br)c1Br", "Potency": "inactive"},
      {"smiles": "O=C(/C=C/C=C/c1ccc2c(c1)OCO2)N1CCCCC1", "Potency": "inactive"},
      {"smiles": "COC(=O)CCC(=O)OC", "Potency": "inactive"},
      {"smiles": "Cc1cccc(C(=O)O)c1", "Potency": "inactive"},
      {"smiles": "Cc1cc2nc3c(=O)[nH]c(=O)nc-3n(C[C@H](O)[C@H](O)[C@H](O)CO)c2cc1C", "Potency": "inactive"},
      {"smiles": "CC1=CC2C3CC(C=C3C)C2C1", "note": "(stereo not given)", "Potency": "inactive"},
      {"smiles": "COc1ccccc1/C=C/C=O", "Potency": "inactive"},
      {"smiles": "COc1c(Cl)c(Cl)c(Cl)c(Cl)c1Cl", "Potency": "inactive"},
      {"smiles": "O=P(O)(O)O", "Potency": "inactive"},
      {"smiles": "O=C(COc1ccc(Cl)cc1)N1CCN(Cc2ccc3c(c2)OCO3)CC1", "Potency": "inactive"},
      {"smiles": "c1ccc2cc(Nc3ccc(Nc4ccc5ccccc5c4)cc3)ccc2c1", "Potency": "inactive"},
      {"smiles": "CC(=O)C1(C)CC2=C(CCCC2(C)C)CC1C", "note": "(stereo not given)", "Potency": "inactive"},
      {"smiles": "Clc1nc(Cl)c(Cl)c(Cl)c1Cl", "Potency": "inactive"},
      {"smiles": "CC(C)OB(OC(C)C)OC(C)C", "Potency": "inactive"},
      {"smiles": "C[C@]12CC[C@H]3[C@@H](CCC4=CC(=O)CC[C@@]43C)[C@@H]1CC[C@@H]2C(=O)CO", "Potency": "inactive"},
      {"smiles": "O=C(Nc1ccc([N+](=O)[O-])cc1Cl)c1cc(Cl)ccc1O", "Potency": "inactive"},
      {"smiles": "O=C=Nc1ccc(Cc2ccc(N=C=O)cc2)cc1", "Potency": "inactive"},
      {"smiles": "C[C@]12CCC(=O)C=C1CC[C@@H]1[C@@H]2C(=O)C[C@@]2(C)[C@H]1CC[C@]2(O)C(=O)CO", "Potency": "inactive"},
      {"smiles": "c1cc(-c2ccncc2)ccn1", "Potency": "inactive"},
      {"smiles": "C=CC(C)(CCC=C(C)C)OC(C)=O", "note": "(stereo not given)", "Potency": "inactive"},
      {"smiles": "CC(C)=CCC/C(C)=C\\CO", "Potency": "inactive"},
      {"smiles": "O=CCCCC=O", "Potency": "inactive"},
      {"smiles": "Nc1ccc(Cl)cc1Cl", "Potency": "inactive"},
      {"smiles": "COc1ccc(OC)c(C(O)CNC(=O)CN)c1", "note": "(stereo not given)", "Potency": "inactive"},
      {"smiles": "CN(C)C(=N)N=C(N)N", "Potency": "inactive"},
      {"smiles": "c1ccc2sc(SSN3CCOCC3)nc2c1", "Potency": "54.9 µM (active)"},
      {"smiles": "Nc1ncn([C@@H]2O[C@H](CO)[C@@H](O)[C@H]2O)c(=O)n1", "Potency": "inactive"},
      {"smiles": "CC(C)(C)NC(=O)[C@H]1CC[C@H]2[C@@H]3CC[C@H]4NC(=O)C=C[C@]4(C)[C@H]3CC[C@]12C", "Potency": "inactive"},
      {"smiles": "O=C(c1ccc(OCCN2CCCCC2)cc1)c1c(-c2ccc(O)cc2)sc2cc(O)ccc12", "Potency": "inactive"},
      {"smiles": "Oc1ccc(O)cc1", "Potency": "inactive"},
      {"smiles": "CN1C(C(=O)Nc2ccccn2)=C(O)c2ccccc2S1(=O)=O", "Potency": "inactive"},
      {"smiles": "CC(C)=CCCC(C)CCO", "note": "(stereo not given)", "Potency": "inactive"},
      {"smiles": "c1ccc2c(c1)c1cccc3ccc4cccc2c4c31", "Potency": "inactive"},
      {"smiles": "CN(C)CCC=C1c2ccccc2CCc2ccccc21", "Potency": "inactive"},
      {"smiles": "CCCCNS(=O)(=O)c1ccccc1", "Potency": "inactive"},
      {"smiles": "CCOCCOCCO", "Potency": "inactive"},
      {"smiles": "C=C(C)C(=O)OCCOC(=O)C(=C)C", "Potency": "inactive"},
      {"smiles": "c1ccc(Nc2ccccc2)cc1", "Potency": "inactive"}
    ]}
  ]
}
